Source: PubChem BioAssay
HPGD inh: HPGD (human) dehydrogenase inhibition; P15428; 4.3% of 150,000 active; Potency, µM, for inactives: at the top dose activity change, negative = inhibition, actives largely listed as inhibitors; purified HPGD, NADH fluorescence kinetic, PGE2 substrate; AID 894; active = well fitted inhibition curve with a large enough effect, not every such curve was filed as active; inconclusive = small, poorly fitted or top-dose-only effect, or another doubt; inactive = no such curve, though single readings can be large or run the other way; note: % is set by controls: 0 for no effect and ±100 for the full control effect
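20 nM HPGD preincubated 15 min at room temperature with compound in 50 mM Tris-HCl pH 8, 0.01% Tween 20. Started with 1 mM NAD+ and 30 uM prostaglandin E2; NADH fluorescence (360/450 nm) read 5 times over 30-s intervals, last minus first.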
ALDH1A1 block: ALDH1A1 (human) enzyme inhibition; P00352; Purified ALDH1A1, NADH fluorescence, propionaldehyde substrate; Potency, µM (titrated, usually from 75.3 µM), for the others: at the top dose activity, negative = inhibition, most hits filed as inhibitors; 7.3% of 220,000 active; active = well fitted inhibition curve with a large enough effect, not every such curve was filed as active; inconclusive = small, poorly fitted or top-dose-only effect, or another doubt; inactive = no such curve, though single readings can be large or run the other way;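 note: plate controls were no enzyme wells and a reference inhibitor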
Target sequence (P00352 whole entry, looked up): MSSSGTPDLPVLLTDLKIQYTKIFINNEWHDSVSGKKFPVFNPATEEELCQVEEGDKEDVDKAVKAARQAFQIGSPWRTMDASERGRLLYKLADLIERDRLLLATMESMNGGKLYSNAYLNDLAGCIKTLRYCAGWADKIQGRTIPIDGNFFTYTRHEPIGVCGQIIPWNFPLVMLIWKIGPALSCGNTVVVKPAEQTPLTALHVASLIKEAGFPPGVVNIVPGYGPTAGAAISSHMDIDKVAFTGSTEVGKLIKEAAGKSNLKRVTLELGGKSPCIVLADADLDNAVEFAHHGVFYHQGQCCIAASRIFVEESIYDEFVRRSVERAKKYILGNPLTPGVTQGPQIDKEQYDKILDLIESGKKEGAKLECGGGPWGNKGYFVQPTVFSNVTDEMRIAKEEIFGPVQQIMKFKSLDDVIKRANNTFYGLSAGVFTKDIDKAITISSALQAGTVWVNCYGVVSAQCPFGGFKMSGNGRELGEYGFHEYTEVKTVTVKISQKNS
HttQ103 aggreg: reduces HttQ103-GFP aggregates in PC12 cells. PC12 HttQ103-GFP aggregates, Acumen cytometry, 40 h. Potency, µM (doses to about 46.1 µM), for the others: at the top dose activity change, negative = inhibition, actives largely listed as inhibitors. 1.1% of 220,000 active. AID 1688; note: % is set by controls: 0 for no effect and ±100 for the full control effect; nearly all actives have a fitted effect of over 60% in size
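PC12 cells stably carrying ecdysone-inducible HTT exon 1 Q103–GFP were induced with tebufenozide (100 nM final) and treated with library compounds in titration. GFP aggregates in lysates were counted by laser scanning cytometry.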
Luc counter: counter-screen: inhibitors of Kinase-Glo firefly luciferase; 0.28% of 200,000 active; Kinase-Glo luciferase, ATP luminescence, 8 min; Q27757; AID 1379; Potency, µM (top dose mostly 38.3 µM), inactives show at the highest dose activity change, negative = inhibition, hits mostly inhibitors; note: % is set by controls: 0 for no effect and ±100 for the full control effect; nearly all actives have a fitted effect of over 60% in size
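Light output from Kinase-Glo luciferase with luciferin and 10 uM ATP in 50 mM imidazole pH 7.2, KCl, MgCl2, Tween 20, BSA; compound pin-delivered, 8-min ambient incubation, then luminescence read.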
LMNA splice mod: LMNA splicing modulation; HeLa LMNA splicing GFP/RFP minigene ratio, 48 h; Potency, µM (doses to about 46.1 µM), without a hit: at the top dose ratio change, negative = inhibition, most hits filed as inhibitors; 0.01% of 200,000 active; AID 1487; active = well fitted inhibition curve with a large enough effect in the signal ratio, with a control signal flat, not every such curve was filed as active; inconclusive = small, poorly fitted or top-dose-only effect, or effect the other way, or a change in a side signal; the % refers to the signal ratio; note: % is set by controls: 0 for no effect and ±100 for the full control effect
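Read-out is the ratio of GFP to DsRed2 object intensity, acquired by 488 nm laser-scanning cytometry on HeLa lamin A-EGFP minigene reporter cells. Compound incubation 48 hrs at 37 °C in Opti-MEM with 2% FBS; DMSO 0.5% final.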
HTT cytoprotect: cytoprotection in Huntington HTT-Q103 PC12 cell model; Potency, µM (top dose mostly 56.4 µM), without a hit: cytoprotection (ATP increase), usual class: activators; PC12 HTT-Q103 induced, cytoprotection, ATP luminescence, 40 h; 0.14% of 230,000 active; note: % of control where 0% means no effect; nearly all actives have a fitted effect of over 45% in size
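Rat PC12, Q103 Htt exon1-GFP fusion, ecdysone promoter; tebufenozide inducer 100 nM final; compound titration; qHTS, 1500 cells/well; ATPlite luminescent read.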
An asterisk follows results filed as active; ? = inconclusive; . = not tested or not shown; [ ] = remark or other dose. This is a sample that favours compounds with a hit; in the whole collection about 9% have one here. Unless noted, calls come from the whole dose curve; as a rule, active = well fitted curve in the direction sought with a large enough effect; inconclusive = small, poorly fitted or top-dose-only effect, or another doubt; inactive = no such curve, though single readings can be large; an effect the other way counts as inactive or inconclusive. Potency is the fitted concentration of half-maximal effect.

SMILES	HPGD inh	ALDH1A1 block	HttQ103 aggreg	Luc counter	LMNA splice mod	HTT cytoprotect
O=C1S/C(=C\c2ccc(N3CCOCC3)o2)C(=O)N1c1ccccc1	.	0.89µM*	16µM*	-4%	.	-17%
CC(=O)Nc1ccc(NC(=O)CN(C)CC(=O)Nc2ccccc2Br)cc1	.	7%	-17%	-1%	.	12%
O=C(Cn1nnc2ccccc2c1=O)N1CCCc2ccccc21	-5%	?	-3%	1%	5%	0%
O=C(CSCc1ccc(F)cc1)NCc1ccc2c(c1)OCO2	.	-15%	-11%	4%	11%[46 µM]	-4%[10 µM]
CCOc1ccc(/C=C/C(=O)c2cccs2)cc1	?	?	.	14µM*	.	16%[1.9 µM]
O=C(O)/C=C/C(=O)Nc1ccc(SC(F)(F)C(F)(F)C(F)(F)F)cc1	.	28µM*	-1%	5%	?	-57%
Cn1ncc2cc(NC(=S)NC(=O)c3ccccc3)ccc21	?	?	-13%	-7%	3%	-22%
O=C(c1ccco1)N1CCCN(Cc2nc(-c3ccc4c(c3)OCO4)no2)CC1	.	22µM*	-9%[9.22 µM]	4%	?	18%[10 µM]
COc1ccc(C(=O)NNC2=CC(=O)CC(C)(C)C2)cc1	0%	-3%	-2%	-3%	-7%	-9%[10 µM]
CCOc1nc(-c2ccccc2O)nc2ccccc12	13µM*	2%	-15%	-1%	-5%	-2%[10 µM]
CCN(CC)S(=O)(=O)c1ccc(C(=O)NCCN2C(=O)S/C(=C\c3cccnc3)C2=O)cc1	.	?	14%	-3%	?	-37%
Cc1cnc(CNc2cc(-c3ccccc3Cl)ncn2)cn1	.	?	.	.	6%	2%
Cc1ccc(/C=N/n2c(-c3ccc(Cl)cc3)n[nH]c2=S)o1	.	.	13%[9.22 µM]	.	.	8%[10 µM]
CCOc1ccc(OCCNC2CCCC2)cc1	-12%	-10%	10%	-1%	14%	-1%
O=C1c2ccccc2C(=O)N1CCCC(=O)N1CCCc2ccccc21	-7%	14µM*	11%	-2%	-6%	16%[10 µM]
O=C(CSc1ccc(F)cc1)Nc1ccc(Br)cc1	.	20µM*	4%	-2%	8%[46 µM]	-15%
C=CCn1cc(/C=N/NC(=O)COc2cccc3cccnc23)c2ccccc21	-10%	18µM*	4%	-2%	-10%	3%[1.9 µM]
CSc1nnc(SC)nn1	-6%	12%	.	1%	.	-53%
Cc1cccc(OCCCC(=O)Nc2nccs2)c1C	.	.	-1%[9.22 µM]	.	.	5%[10 µM]
CC(CCc1ccco1)NC(=O)CSc1cc(=O)n(C)c2ccccc12 (stereo not given)	25µM*	?	10%	-4%	7%	6%
CCc1ccc(C(=O)CSc2nc3cc(S(=O)(=O)N4CCOCC4)ccc3n2CC)cc1	-23%	28µM*	8%	4%	?	13%[10 µM]
Cc1cc(/C=C/C(=O)O)c(C)n1-c1ccc(Cl)cc1	.	-8%	24%	1%	-18%[46 µM]	-42%
O=C(OCc1cc2ccccc2[nH]c1=O)c1ccccc1	-14%	-8%	8%	11%	2%	-23%[0.074 µM]
CCOc1ccc(-c2cc(CCCC(=O)N3CCN(c4ccc(OC)cc4)CC3)no2)cc1	-24%	20µM*	24%	0%	?	-5%[10 µM]
CN(c1ccc(C(=O)NCCSCc2ccco2)cc1)S(C)(=O)=O	?	2.5µM*	3%	-6%	-1%	26%
SMILES	HPGD inh	ALDH1A1 block	HttQ103 aggreg	Luc counter	LMNA splice mod	HTT cytoprotect
COc1ccc(C)cc1-n1nnnc1SCC(=O)Nc1cc(C)on1	-4%	2µM*	-16%	7%	-10%	23%[1.9 µM]
Cc1cccc(CN2CCc3c(OCC(=O)NCc4ccco4)cccc3C2=O)c1	-30%	22µM*	-4%	-1%	-10%	9%[10 µM]
COC(=O)C1=C(C)NC(=O)CC1c1ccccc1 (stereo not given)	-19%	1%	-6%	-1%	-3%	8%[1.9 µM]
COc1ccc(CCNc2ccc(C(=O)O)cc2[N+](=O)[O-])cc1OC	.	-1%	4%	-3%	1%[9.22 µM]	-11%
C/C(Cn1cnc([N+](=O)[O-])n1)=N\NC(=O)c1ccc(Br)cc1	-12%	14µM*	28%	2%	2%	-11%[10 µM]
COc1ccc(S(=O)(=O)NC(CC(=O)NCCc2ccccc2)c2ccco2)cc1 (stereo not given)	4%	?	-9%	-3%	5%	5%
COc1ccc(-n2ncc3c(NCc4cccs4)ncnc32)cc1	?	?	-25%	-1%	-3%	-41%
CCOC(=O)N1CCN(C(=O)COc2cccc3c2CCN(CC)C3=O)CC1	.	-2%	?	0%	.	-26%
CC(C)(C)NC(=O)NC(=O)CN1CCN(c2ccccc2O)CC1	.	-3%	-3%	3%	11%[46 µM]	-53%
CN(C)S(=O)(=O)c1ccc(NC(=O)c2cccnc2)cc1	-4%	-2%	7%[9.22 µM]	3%	7%	16%
Cc1ccc(-n2nc(C)c(Sc3ccccc3[N+](=O)[O-])c2N)cc1	?	10µM*	-19%	1%	?	.
O=c1[nH]c(=O)c2[nH]c(=O)[nH]c2[nH]1	.	.	7%	.	.	12%
CCN(Cc1ccncc1)Cc1nc(Cc2ccccc2Cl)no1	.	-1%	18µM*	2%	-6%[46 µM]	-12%
COc1ccc(S(=O)(=O)Cc2ccc(C(=O)N3CCN(c4cc(Cl)ccc4C)CC3)o2)cc1	-7%	-1%	18µM*	2%	-8%	27%
Cc1ccc(CN2CCN(CCCc3ccccc3)CC2CCO)cc1 (stereo not given)	.	28µM*	6%	4%	-23%[46 µM]	-44%
O=C(CSc1cccc[n+]1[O-])Nc1ccccc1Oc1ccccc1	.	14µM*	-6%	-2%	.	-18%
CC1=C(C(=O)Nc2cccnc2)C(c2ccccn2)n2nnnc2N1 (stereo not given)	-17%	14µM*	-24%	-2%	-7%	-47%
COc1ccc(CCNC(=O)C2CCC(CNS(=O)(=O)c3ccc(C)cc3)CC2)cc1OC (stereo not given)	.	.	.	.	0%[46 µM]	.
O=[N+]([O-])c1cccc2ccc(/C=C/c3ccc(F)cc3)nc12	-9%	?	-4%	-4%	-11%	-2%[10 µM]
CCc1c(C(C)S(=O)(=O)c2ccccc2)[nH]c(=O)n1CC (stereo not given)	.	?	23%	1%	-27%[46 µM]	.
Cc1ccc(NC(=S)NC2CCN(Cc3ccccc3)CC2)cc1C	.	-10%	-8%	-2%	-12%[46 µM]	?
Cc1cc(C)c2c(N)c(C(=O)N3CCCCCC3)sc2n1	1.6µM*	?	-1%	-4%	-8%	-2%
CC12C(=O)N(c3ccc(C(=O)N4CCOCC4)cc3)C(=O)C1C1c3ccccc3C2c2ccccc21 (stereo not given)	-22%	3%	13%	-1%	3%	-12%[10 µM]
